{
  "source": "PubChem BioAssay AID1259309",
  "about": "(ICCB-Longwood Screening Facility, Harvard Medical School, 2017)",
  "note": "“And” between values parts separate entries of the source, which are not always exact repeats. Equal values may be shown once. In all, about 330,000 compounds went through this assay and about 1,800 (0.55%) were called active. Shown is part of a subset that was picked to be rich in actives. Values without a mark were called inactive. Rule as the data show it: active = growth inhibition above about 68%; inactive = the rest.",
  "data": [
    {"assay": "growth inhibition of ugtP-null S. aureus, primary screen, RN4220 ugtP deletion, OD600 (AID 1259309);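 also: plate controls were untreated wells for no effect and antibiotic for full effect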", "conditions": "16 h, stronger effect = higher value", "values": [
      {"smiles": "O=S(=O)(C=Cc1ccccc1)N1CCN(c2nc(-c3cccnc3)nc3ccccc23)CC1", "growth inhibition": "-1.02%"},
      {"smiles": "O=C(Cn1nc2ccccc2n1)NN=Cc1cc(Cl)cc([N+](=O)[O-])c1O", "growth inhibition": "2.61%"},
      {"smiles": "CC(=NNc1ccc(S(=O)(=O)N2CCCCC2)cn1)c1ccc(O)cc1", "growth inhibition": "-0.0996%"},
      {"smiles": "Fc1cccc(C=NN=Cc2cccc(F)c2)c1", "growth inhibition": "2.16%"},
      {"smiles": "O=C(Nc1ccc2ccccc2c1)Nc1ccc2snnc2c1", "growth inhibition": "94.2% (active)"},
      {"smiles": "CCCc1ccc(OCC(=O)NNC(=S)NC(=O)c2ccco2)cc1", "growth inhibition": "96% (active)"},
      {"smiles": "C/C(C=NNC(=O)CSc1nc2ccccc2n1C)=C\\c1ccco1", "growth inhibition": "3.58%"},
      {"smiles": "S=C(NCCN1CCOCC1)NN=Cc1ccccc1", "growth inhibition": "-0.962%"},
      {"smiles": "Cn1ccc(=Nc2ccc(NC(=O)c3ccc(N=c4ccn(C)c5ccc([N+](=O)[O-])cc45)cc3)cc2)cc1", "growth inhibition": "99.6% (active)"},
      {"smiles": "Cc1ccc(S(=O)(=O)N=Cc2ccco2)cc1", "growth inhibition": "4.28%"},
      {"smiles": "CCOC(=O)c1c(NC(=O)C(C)Sc2c[nH]c3ccccc23)sc2c1CCC2", "note": "(stereo not given)", "growth inhibition": "25.3%"},
      {"smiles": "O=C(NN=Cc1ccncc1)c1cccc(NC(=O)c2ccc(Cl)cc2)c1", "growth inhibition": "-6.73%"},
      {"smiles": "Cn1c(=O)[nH]c(=O)c2c1nc(N1CCCCC1)n2CC=NNc1ccc(C(=O)O)cc1", "growth inhibition": "10.4%"},
      {"smiles": "COc1ccccc1CN(C)C(=O)c1cc2ccccc2o1", "growth inhibition": "9.31%"},
      {"smiles": "Cc1cc(C)n(C(=O)C(C#N)=NNc2cc(Cl)cc(Cl)c2)n1", "growth inhibition": "99.7% (active)"},
      {"smiles": "CC1(C)c2[nH]c3ccccc3c2CC2C(=O)N(Cc3ccccc3F)C(=O)N21", "note": "(stereo not given)", "growth inhibition": "2.24% and -4.9%"},
      {"smiles": "Cc1ccc(NCC(=O)NN=Cc2ccc([N+](=O)[O-])o2)cc1", "growth inhibition": "26.7%"},
      {"smiles": "CC(C)=CCCC1(C)C=Cc2c(ccc3c2[nH]c2cc(O)c(C)cc23)O1", "note": "(stereo not given)", "growth inhibition": "95.6% (active)"},
      {"smiles": "NC1=NCC(Cc2ccc(O)cc2)N1CCc1cccc(F)c1", "note": "(stereo not given)", "growth inhibition": "4.31% and -0.973%"},
      {"smiles": "COc1ccc(C=NNC(=O)c2ccccc2OC)cc1COc1ccccc1[N+](=O)[O-]", "growth inhibition": "4.98%"},
      {"smiles": "COCc1cc(C)nc(OCC(=O)NN=Cc2ccc(C)cc2)c1C#N", "growth inhibition": "3.45%"},
      {"smiles": "COc1ccc(C2C3=C(CCCC3=O)N(CC(=O)O)C3=C2C(=O)CCC3)cc1", "growth inhibition": "7.87%"},
      {"smiles": "CC(=NNC(=O)c1ccncc1)c1ccc(NC(=O)c2ccc(Cl)cc2Cl)cc1", "growth inhibition": "-4.36%"},
      {"smiles": "O=C1/C(=C/c2cccs2)CCc2ccccc21", "growth inhibition": "18.9%"},
      {"smiles": "COc1ccc(Cl)cc1C(=O)NNC(=S)NC(=O)/C=C/c1ccco1", "growth inhibition": "-0.168%"},
      {"smiles": "COc1ccc(-c2cc3ncccc3cn2)cc1", "growth inhibition": "7.34%"},
      {"smiles": "Cc1ccc(C(=O)NCCN2C3=NCC(Cc4ccc(O)cc4)N3CC2Cc2ccc(O)cc2)cc1Br", "note": "(stereo not given)", "growth inhibition": "-5.82%"},
      {"smiles": "CC(=O)C(=NNc1ccccc1)Sc1nnc(-c2ccccc2)n1-c1ccccc1", "growth inhibition": "-0.945%"},
      {"smiles": "COc1ccc(CN(Cc2ccc(OC)cc2)C(=O)c2cccs2)cc1", "growth inhibition": "43.4%"},
      {"smiles": "CCC1C/C(=C/c2cccs2)C(=O)/C(=C/c2cccs2)C1", "note": "(stereo not given)", "growth inhibition": "94.7% (active)"},
      {"smiles": "CC(=NNC(=O)c1ccco1)c1ccc(NC(=O)C(F)(F)F)cc1", "growth inhibition": "0.661%"},
      {"smiles": "Cn1c2ccccc2c2cc(C=NNC(=O)c3ccc(N)cc3)ccc21", "growth inhibition": "-2.18%"},
      {"smiles": "CCCC1CCCCC=CCCCC(=O)OCCN1C(=O)OC(C)(C)C", "note": "(stereo not given)", "growth inhibition": "-29.8% and -2.83%"},
      {"smiles": "O=C(NN=Cc1ccc(-c2ccc(Cl)c(Cl)c2)o1)C(=O)N1CCCC1", "growth inhibition": "-5.08%"},
      {"smiles": "COc1ccc(O)c(C=NNC(=O)CN2CCS(=O)(=O)CC2)c1", "growth inhibition": "-0.335%"},
      {"smiles": "CCCCCCCCn1c2c(c(=N)c3c1CCC3)CCCC2", "growth inhibition": "100% (active)"},
      {"smiles": "CCCCCN1CC(O)=C(c2ccccc2)C1=N", "growth inhibition": "2.59%"},
      {"smiles": "CCc1nnc(NN=Cc2c(Cl)cccc2Cl)n1N", "growth inhibition": "-4.51%"},
      {"smiles": "COc1cc(C=NNC(=O)CC#N)ccc1Oc1nc(Cl)ncc1F", "growth inhibition": "-1.11%"},
      {"smiles": "O=C1C2N=NN(CC(=O)N3N=C(c4cccc5ccccc45)CC3c3ccccc3)C2C(=O)N1c1ccccc1", "note": "(stereo not given)", "growth inhibition": "-9.34%"},
      {"smiles": "O=C(Nc1ccccc1)c1nnsc1S(=O)(=O)c1ccc(Cl)cc1", "growth inhibition": "100% (active)"},
      {"smiles": "Cc1nc2c(cnn2-c2ccccc2)c(=O)n1N=Cc1ccccc1", "growth inhibition": "6.82%"},
      {"smiles": "CCN(CC)c1ccc(C=NNC(=O)c2c[nH]c3ccccc23)cc1", "growth inhibition": "-5.72%"},
      {"smiles": "Cn1c2ccccc2c2nnc(NN=Cc3ccc(O)cc3)nc21", "growth inhibition": "3.8%"},
      {"smiles": "CC(=NNC(=O)c1c(-c2ccccc2Cl)noc1C)c1cccc(NC(=O)C(C)C)c1", "growth inhibition": "-1.85%"},
      {"smiles": "O=C(Cc1ccccc1)NNC1CC(=O)N(c2ccc(Br)cc2)C1=O", "note": "(stereo not given)", "growth inhibition": "-0.3%"},
      {"smiles": "Cc1ccc(C=NNC(=O)c2ccc(C(=O)NN=Cc3ccc(C)s3)o2)s1", "growth inhibition": "-0.554%"},
      {"smiles": "O=S(=O)(NCc1ccccn1)c1ccc(Br)s1", "growth inhibition": "5.99%"},
      {"smiles": "CC(C)=CCc1ccc(O)c(=O)cc1C(C)C", "growth inhibition": "-4.82%"},
      {"smiles": "Cc1cc(C)cc(C(=O)NC2C(=O)N3C(C(=O)O)=C(CSc4nnc(C)s4)CSC23)c1", "note": "(stereo not given)", "growth inhibition": "100% (active)"},
      {"smiles": "Oc1ccc(C2Nc3cccc4cccc(c34)N2)cc1", "growth inhibition": "96.6% (active)"},
      {"smiles": "CCN(CC)Cc1c(C(=O)NN=Cc2ccncc2)nnn1-c1nonc1N", "growth inhibition": "4.89%"},
      {"smiles": "Cc1cc(Nc2ccc(Br)cc2)nc2ccccc12", "growth inhibition": "84.1% (active)"},
      {"smiles": "O=[N+]([O-])c1cc(C=NNC(=Nc2ccccn2)c2ccccn2)ccc1O", "growth inhibition": "66.8%"},
      {"smiles": "CC(=NOCC(=O)OCC(=O)Nc1cc(S(C)(=O)=O)ccc1Cl)c1ccc2c(c1)OCO2", "growth inhibition": "4.9%"},
      {"smiles": "COC(=O)CC1c2cc(C(F)(F)F)ccc2S(=O)(=O)N1Cc1ccccc1OC", "note": "(stereo not given)", "growth inhibition": "4.2%"},
      {"smiles": "CC(=NNC(=O)c1c(C)nc2ccccn12)c1ccccc1F", "growth inhibition": "6.04%"},
      {"smiles": "CC1CN(C(=S)Nc2ccccc2F)CC(C)O1", "note": "(stereo not given)", "growth inhibition": "2.47%"},
      {"smiles": "CC(C)C(=O)NC(=S)Nc1ccccc1F", "growth inhibition": "14.2%"},
      {"smiles": "O=C(Nc1nnc(-c2ccc(Cl)cc2)o1)c1ccccc1Br", "growth inhibition": "97.7% (active)"}
    ]}
  ]
}
